This is an account of results in the supplement of paper PMC6555819.

In the experiment the test system is VDR:RXRa (NR concentration 270 nM, RXRa partner concentration 90 nM). Put plainly: PBM binding z-score (relative to random genomic background probes); higher = stronger binding; sequences stand for … in GC…GCGATTGACAGCGTAGAATGAAGG
How it is done:
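Protein-binding microarray (Agilent 4x180K custom design, double-stranded 60-nt probes: 5' GC cap, 34-nt variable region, 24-nt constant primer region; full probe sequence given). Purified or IVT nuclear receptor:RXRα heterodimers (3:1 NR:RXRα, mostly 270:90 nM) or homodimers were incubated for 1 h in PBS with 2% milk and no ligand, then detected with Alexa488 antibodies. Fluorescence from o1-orientation probes (~5 replicates averaged) was converted to z-scores against 500 random hg19 background probes. Variable regions are seed direct-repeat (DR0–DR5) sites, all their single-nucleotide variants and half-site ablations.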
For the sequence CGCACTAGGTCACCAGGACAGTGAAGAGGTTGGA, the PBM binding z-score worked out at 1.87.

In turn, CCTTACGGGTCAAGGTTATACCACGGGTGGTACG came in with a PBM binding z-score of 3.65.

As for ATCGAAATGTCGTGAGGTGAGTATACAGAAAGGC, the PBM binding z-score is -0.0568.

For CGAACAAGGTCAAAGGACAGTGAAAGGCGACGTA, the PBM binding z-score was 3.93.

CCGAGTAGGTTACGTGGGGGCATTCAGTGCGAAT came in with a PBM binding z-score of 5.48.

In turn, TAGCCTAGGTCAGATCGGGGCAGTATACGCTATA showed a PBM binding z-score of 1.56.

As for ACTAGTTGGTCAGCTGAGGTAACACACAATTCGG, the PBM binding z-score worked out at 0.448.

Take ATCGAATGGTCGAAGGTGAGTATACCCACCCGAA: the PBM binding z-score was -0.0843.

Take ATCGAAACGTCGACGAGGTGAGTATACACCGTTT: the PBM binding z-score was -0.119.

In the case of CGTACTAGGTCAAAGGACAGTGAAAGGCGACGTA, the PBM binding z-score was found to be 1.33.

In turn, ATCGAAAGGTCGAGGAGGTGAGTATACACCGTTT gave a PBM binding z-score of 4.25.

Turning to CGAACTAGGTCCCCAGGACAGTGAAGAGGTTGGA, the PBM binding z-score is -0.892.

TGAATGAGGTCAAAGATCAGGGAACGTGGCGTCG had a PBM binding z-score of 5.6.

ATATGTAGGTTACATCCGGGTCATTCTGGCTATG came in with a PBM binding z-score of 3.69.

As for CCTGCTAGGTCAATGGTCAGCTAAAGCAGCTCGC, the PBM binding z-score was 1.02.

TGTCAAAGTTCTAAGGTAACGTAAGTATCCACAC: the PBM binding z-score turned out to be 0.479.

Turning to AGTCAAAATTCACTAGGTAACGTAAGATTCAGCT, the PBM binding z-score was 0.0665.

In turn, CAACCTAGGTCACCGGAAGGTCAAAGTCCGCATG displayed a PBM binding z-score of 6.51.

For the sequence CGTCCAAGGTCAATTCTAGGTCAGTGAAAGCATT, the PBM binding z-score worked out at 4.61.

AGTAGCAGGCCAAGGGTCACTCAAGATTAGTCCG registered a PBM binding z-score of 2.94.

Regarding CTCGAAAGGTCGTGGTCAGGTGAGTATACCAAAC, the PBM binding z-score is 3.61.

CGAACTAGGTAACCAGGACAGTGAAGAGGTTGGA: the PBM binding z-score was -0.0408.

As to TAGCCTAGGTTATGCGGGCCAGTATAGTGTCGGC, the PBM binding z-score was -0.0997.

Take TCGAGCAGGTTACGGGGGCATTCAGGGATGAAGA: the PBM binding z-score was 3.86.

CGTCCAAGGGCAATGCTAGGTCAGTGAAAGCATT yielded a PBM binding z-score of 0.893.

CCGAGTAGGTTACGCGGGGGCATTCAGTGCGAAT: the PBM binding z-score was 5.48.

For TAGCCTAGGTCCTTCAGGGGCCAGTATAGAAAGC, the PBM binding z-score was -0.708.

CCGAGTCGGTTACGAGGGGGCATTCAGTGCGAAT: the PBM binding z-score came to 3.65.

For TCGAGTAGGCTACGGGGGCATTCAGGGATGAAGA, the PBM binding z-score was 2.2.

CGAACTAGGTCAAAGGACTGTGAAAGGCGACGTA displayed a PBM binding z-score of 1.14.

Take TCATATAGGTAATCAGGTGAAAGTCCGTAAGTTA: the PBM binding z-score amounted to 1.19.

Consider TCTAGTTGGTCACGGGGGTCACACACGACGGGTA, for which the PBM binding z-score worked out at 6.57.

As to CTCGAAAGGTCGTCCTCAGGTGAGTATACCAAAC, the PBM binding z-score was determined as 3.41.

The sequence TCTACTTGGTCACGGAGGTCACACACGACGGGTA came in with a PBM binding z-score of 5.85.

Turning to CCGTGTAGGTTACGAGGGGGCATTCAGTGCGAAT, the PBM binding z-score came to 5.7.

Regarding ATTTGTAGGTTAGGGTCATTCAGAAAGTAGGGAA, the PBM binding z-score stood at 4.81.

CTCGAAAGGTCGGTTGAGGTGAGTAAACGGATAA yielded a PBM binding z-score of 2.11.

The sequence CGAACTAGGTCACCAGGACAGGGAAGAGGTTGGA gave a PBM binding z-score of 1.91.

In turn, CAAACTAGGTCACGAAAGGTCAAAGTGGAATGAC registered a PBM binding z-score of 6.71.

For CAAACTAGGTCACAGAGGTCAACGTCCGTGCGTA, the PBM binding z-score was found to be 7.74.
